{
  "source": "PubChem BioAssay AID493170",
  "about": "(National Center for Advancing Translational Sciences (NCATS), 2011)",
  "note": "Records with an inconclusive call do not appear. A number with no mark means an inactive call. Activity calls are given as the source filed them. Calls follow the shape of the dose curve; as a rule, active = well fitted inhibition curve with a large enough effect; inconclusive = small, poorly fitted or top-dose-only effect, or effect the other way; inactive = flat fitted curve, though single readings scatter. % is scaled to controls: 0 for no effect and ±100 for the full control effect; potency is read from the fitted curve at half-maximal effect.",
  "data": [
    {"target": "Ubiquitin carboxyl-terminal hydrolase 2 (Homo sapiens) (UniProt O75604)", "sequence (O75604 whole entry, looked up)": "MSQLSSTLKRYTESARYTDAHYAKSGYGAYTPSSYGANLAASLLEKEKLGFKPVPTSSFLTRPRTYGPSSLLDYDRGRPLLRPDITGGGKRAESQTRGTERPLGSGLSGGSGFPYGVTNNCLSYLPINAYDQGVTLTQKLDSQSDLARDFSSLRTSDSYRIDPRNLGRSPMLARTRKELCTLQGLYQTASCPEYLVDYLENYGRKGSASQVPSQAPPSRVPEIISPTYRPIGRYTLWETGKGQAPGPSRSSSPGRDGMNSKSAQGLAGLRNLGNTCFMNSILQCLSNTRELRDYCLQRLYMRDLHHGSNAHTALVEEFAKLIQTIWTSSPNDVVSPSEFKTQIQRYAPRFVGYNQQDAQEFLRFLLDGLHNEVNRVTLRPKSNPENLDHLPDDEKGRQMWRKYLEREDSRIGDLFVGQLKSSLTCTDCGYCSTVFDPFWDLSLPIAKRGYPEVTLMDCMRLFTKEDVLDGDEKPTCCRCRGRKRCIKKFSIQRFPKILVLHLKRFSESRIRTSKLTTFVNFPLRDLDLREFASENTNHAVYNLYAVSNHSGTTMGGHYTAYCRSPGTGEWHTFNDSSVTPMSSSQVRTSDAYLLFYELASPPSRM", "assay": "Ub-rhodamine 110 based assay for inhibitors Ubiquitin-specific Protease USP2a; also: nearly all actives have a fitted effect of over 50% in size", "settings": "USP2a Ub-rhodamine110 cleavage, fluorescence; series mostly up to 38.3 µM; activity change, negative = inhibition: at the top concentration", "in_short": "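5 nM USP2a preincubated with compounds for 30 min at RT in 20 mM Tris-HCl pH 8.0, 2 mM CaCl2, 2 mM beta-mercaptoethanol, 0.05% CHAPS. Cleavage of 150 nM Ub-rhodamine 110 read kinetically (Ex 485/Em 531) for 7 min.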", "units": {"activity change, negative = inhibition": "%"}, "values": [
      {"smiles": "C=CCOc1cccc(C2C(C(=O)c3ccco3)=C(O)C(=O)N2CCN(CC)CC)c1", "note": "(configuration not stated)", "activity change, negative = inhibition": -4.77},
      {"smiles": "CCCCn1c(SCC(=O)N2CCC(C)CC2)nc2cc(S(N)(=O)=O)ccc21", "activity change, negative = inhibition": -19.5},
      {"smiles": "NS(=O)(=O)c1ccc(NC(=O)/C=C/c2cn(-c3ccccc3)nc2-c2cccc(Cl)c2)cc1", "Potency": "8.91 µM (active)"},
      {"smiles": "O=C1OC[C@@H]2CCCN2C(=O)[C@@H](CC(=O)N(CCO)Cc2ccccc2)C/C=C\\C[C@@H]1Cc1ccc(F)cc1", "activity change, negative = inhibition": -2.99},
      {"smiles": "Cc1ccc(N2CN=c3s/c(=C\\c4cccnc4)c(=O)n3C2)cc1", "activity change, negative = inhibition": 0.546},
      {"smiles": "CC(C)(C)CC(C)(C)NCC(=O)Nc1c2c(nc3ccccc13)CCC2", "activity change, negative = inhibition": -5.64},
      {"smiles": "Cc1noc(NS(=O)(=O)c2ccc(N/C=C\\C(=O)c3cccc4ccccc34)cc2)c1C", "Potency": "10 µM (active)"}
    ]}
  ]
}
